In the library only some 7.3% were active in any assay of this set; here they are far more common.
uPA generation = blocks generation of uPA at the cell surface | AID 540303 | cell surface uPA generation assay, qHTS | 330,000 compounds, 0.31% hits | Potency, µM (titrated, usually from 38.3 µM), inactives show at the top dose activity change, negative = inhibition, actives largely listed as inhibitors; active = well fitted inhibition curve with a large enough effect; inconclusive = small, poorly fitted or top-dose-only effect; inactive = no such curve, though single readings can be large or run the other way; tested in mouse RAW 264.7 cells; also: % is scaled to controls: 0 for no effect and ±100 for the full control effect; nearly all actives have a fitted effect of over 55% in size
Rab9 prom act = activates the Rab9 promoter; Huh7 Rab9 promoter-luciferase reporter, luminescence, 24 h; Potency, µM (doses to about 9.22 µM), inactives show at the top dose activation, negative = inhibition, actives largely listed as activators; 320,000 compounds, 2.8% hits; AID 485297; also: % of control where 0% means no effect; nearly all actives have a fitted effect of over 60% in size
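Luminescence read-out: Huh7 cells stably expressing Rab9-luciferase, treated 24 h with compound at 37 °C, then lysed with luciferase reagent for 10 min at ambient before reading.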
FLuc modulator = counter-screen for miR-21 project: firefly luciferase inhibitors or activators | Potency, µM (highest dose often 57.5 µM), without a hit: at the highest dose activity change, negative = inhibition, most hits filed as inhibitors | P08659 | 360,000 compounds, 6.9% hits | AID 588342 | purified FLuc, Km substrates, luminescence inhibition;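 also: plate controls were vehicle for no effect and reference inhibitor for full effect; nearly all actives have a fitted effect of over 55% in size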
Target sequence (P08659 whole entry, looked up): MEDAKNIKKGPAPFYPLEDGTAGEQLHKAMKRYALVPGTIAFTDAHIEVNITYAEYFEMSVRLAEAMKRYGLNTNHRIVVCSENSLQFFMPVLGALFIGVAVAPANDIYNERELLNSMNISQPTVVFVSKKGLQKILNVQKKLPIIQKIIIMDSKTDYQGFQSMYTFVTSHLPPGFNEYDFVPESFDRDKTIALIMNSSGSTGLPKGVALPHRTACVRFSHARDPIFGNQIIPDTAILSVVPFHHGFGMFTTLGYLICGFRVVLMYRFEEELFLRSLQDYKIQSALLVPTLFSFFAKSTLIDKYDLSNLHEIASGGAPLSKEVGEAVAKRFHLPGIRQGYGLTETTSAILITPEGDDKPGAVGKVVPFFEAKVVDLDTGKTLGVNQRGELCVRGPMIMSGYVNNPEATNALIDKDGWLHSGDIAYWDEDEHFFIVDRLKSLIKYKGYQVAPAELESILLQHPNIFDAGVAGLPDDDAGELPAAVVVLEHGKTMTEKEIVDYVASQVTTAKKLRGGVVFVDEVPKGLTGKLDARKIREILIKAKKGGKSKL
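Purified P. pyralis luciferase, 10 nM final, with Km-level 10 uM D-luciferin and 10 uM ATP in 50 mM Tris acetate pH 7.5, 10 mM Mg acetate, 0.01% Tween-20, 0.05% BSA; 6-point qHTS titration about 60 µM downward; luminescence read.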
ELG1 genotox = induces genotoxicity in HEK293T cells with luciferase-tagged ELG1; 330,000 compounds, 1.3% hits; Potency, µM (series often up to 46 µM), for inactives: at the top dose activity change, positive = activation, actives largely listed as activators; HEK293T ELG1-luciferase reporter, luminescence, 16 h; also: % of control where 0% means no effect; nearly all actives have a fitted effect of over 60% in size
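Genotoxic stress is detected as increased luminescence from luciferase-tagged ELG1 in HEK293T cells, measured with ONE-Glo after a 16 hr treatment at 37 °C.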
SMN2 splice up = SMN2 splice variant enhancement; HEK293 SMN2-luciferase splicing reporter, luminescence, 30-36 h; Potency, µM (top dose mostly 46.1 µM), for the others: at the highest dose activity change, positive = activation, most hits filed as activators; 210,000 compounds, 2.8% hits; AID 1458; also: % of control where 0% means no effect; nearly all actives have a fitted effect of over 55% in size
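qHTS luciferase splicing reporter: luminescence rises when SMN2 exon 7 is included in transfected HEK293 cells. Compound exposure lasted 30-36 h at 37C, with 4.5 mM final sodium butyrate as control, followed by a ONE-Glo read.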
NPC1 prom act = NPC1 promoter activation; Huh7 NPC1 promoter luciferase reporter, 24 h; 320,000 compounds, 2.4% hits; Potency, µM (titrated, usually from 9.22 µM), without a hit: top-dose activation, actives largely listed as activators; also: % of control where 0% means no effect; nearly all actives have a fitted effect of over 60% in size
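NPC1 promoter–luciferase Huh7 cells; 24 h compound; luminescence.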
Numbers without * were called inactive; ? = inconclusive; nt = no result given; [ ] = dose if it differs, or a comment. Unless noted, calls follow the shape of the dose curve; as a rule, active = well fitted curve in the direction sought with a large enough effect; inconclusive = small, poorly fitted or top-dose-only effect, or another doubt; inactive = no such curve, though single readings can be large; an effect the other way counts as inactive or inconclusive. Potency is read from the fitted curve at half-maximal effect.

SMILES | uPA generation | Rab9 prom act | FLuc modulator | ELG1 genotox | SMN2 splice up | NPC1 prom act
COCC(C)n1c(C)cc(C(=O)CSc2nnc(Nc3ccccc3F)s2)c1C (configuration not stated) | 2% | 7% | 17µM* | -11% | -25% | -4%
Cc1c(C(=O)OCCN2CCCCC2)oc2ccccc12 | 2% | 5% | 19µM* | 2% | 1% | 0%
O=C(COc1ccc(Cl)cc1Cl)Nc1ccc(C(=O)Nc2ccccc2C(=O)O)cc1 | -13% | 6% | -15% | -17% | nt | 7%
O=C(Nc1ccsc1C(=O)O)c1ccc(Cl)cc1 | -13% | 4µM* | 8.5µM* | 23µM* | nt | 2.8µM*
Cc1ccc(NC(=O)C(=S)NCc2ccco2)cc1 | 7% | 2.8µM* | 6µM* | ? | 17% | ?
Nc1nc(Nc2ccccc2)nc2ccccc12 | -11% | 0.63µM* | 1.3µM* | ? | 14µM* | 0.56µM*
O=C(Cc1csc(NC(=O)Nc2cccc(Cl)c2)n1)NCc1ccccn1 | -3% | ? | 2.7µM* | 2% | nt | 22%
COc1ccc(-c2csc(/C(C#N)=C/Nc3ccc4c(c3)OCCO4)n2)cc1 | 20% | -1% | 4% | -10% | 0% | -1%
COc1ccccc1N1CCN(CCCNC(=O)c2cnn(-c3ccccc3)c2C2CCN(C(=O)OC(C)(C)C)CC2)CC1 | nt | nt | -1% | nt | nt | nt
O=C(CCN1CCCC1Cc1ccccc1)c1ccc2c(c1)OCCO2 (configuration not stated) | -6% | nt | -13% | nt | -1% | nt
COc1cc(C=O)ccc1OCc1cccc(Br)c1 | -5% | -6% | 7.6µM* | ? | 14µM* | -3%
C=CCOc1c(CNc2ccc(C(=O)O)cc2)cccc1OC | 8% | -2% | -19% | 2% | ? | 7%
CC(=O)COc1ccc(-c2csnn2)cc1 | -7% | 26% | -14% | 14% | nt | 15%
O=C(Nc1ccccc1Cl)c1ccc2nccnc2c1 | -11% | 2.5µM* | 11µM* | 2% | nt | 3.2µM*
C=CCNC(=O)c1cc(-c2ccc3c(c2)OCO3)on1 | -10% | 0.56µM* | 2.1µM* | ? | nt | 0.45µM*
C/C(=N\NC(=O)c1ccc(F)cc1)c1ccccn1 | ? | -32% | 8.5µM* | 5.2µM* | nt | ?
Cc1oc2c(c(C)cc3oc(=O)c(CC(=O)NCCc4ccccc4F)c(C)c32)c1C | nt | nt | -7% | nt | 2% | nt
N[C@](CC1c2ccccc2Oc2ccccc21)(C(=O)O)[C@H]1C[C@@H]1C(=O)O | nt | nt | nt | nt | 13% | nt
CCCn1ncc2c(Nc3ccc(C)c(C)c3)ncnc21 | -2% | ? | 24µM* | ? | nt | 3.5µM*
N#CC(Cc1ccc(OC(F)F)cc1)c1nc2ccccc2[nH]1 (configuration not stated) | 0% | ? | 8.5µM* | ? | ? | ?
Cc1ccc(C(=O)NCc2nc3ccccc3[nH]2)o1 | -3% | 5% | -1% | 5% | nt | 2%
O=C(CC1NCCNC1=O)Nc1cccc(F)c1 (configuration not stated) | nt | nt | 1% | nt | 10% | nt
Cc1cccc(NC(=O)COc2ccccc2)c1 | nt | 13% | 3%[2.3 µM] | ? | 17% | 2%
OCc1nc2ccccc2n1CCCOc1ccccc1 | ? | ? | 11µM* | ? | 11µM* | ?
O=C(/C=C/c1ccc(F)cc1)Nc1nc2n(n1)C(c1ccc(Cl)cc1)C=C(c1ccccc1)N2 (configuration not stated) | nt | nt | 1% | nt | nt | nt
SMILES | uPA generation | Rab9 prom act | FLuc modulator | ELG1 genotox | SMN2 splice up | NPC1 prom act
Cc1cc(C)c2c(-n3cccc3)c(C(=O)NCCCN3CCCCC3)sc2n1 | nt | nt | -2% | nt | nt | nt
Cc1nc(C)c(CCNC(=O)c2cccc(Cl)c2)s1 | -1% | 8% | -2% | 2% | 0% | 2%
COc1ccc(NC(=O)c2[nH]c(C)c(C(C)=O)c2C)cc1 | -6% | ? | ? | ? | nt | ?
COc1ccc2nc(N3CCC(C)CC3)c(C#N)cc2c1 | 3% | 4µM* | 11µM* | ? | 20µM* | ?
O=C(c1ccc(CS(=O)c2ccccc2Cl)o1)N1CCN(c2ccccc2F)CC1 (configuration not stated) | nt | nt | 5% | nt | nt | nt
COc1cc(/C=N/NC(=O)c2cc3c(ccc4ccccc43)o2)cc(OC)c1O | nt | -4% | 4.8µM* | 0% | nt | -2%
CCOC(=O)/C=C/c1ccc2oc3ccccc3c(=O)c2c1 | 3% | 4µM* | 2.4µM* | ? | nt | 3.5µM*

Bioassay records (PubChem)
